HDAC3 inh: inhibitors of human histone deacetylase 3. inhibition, % at 8.3 µM. recombinant HDAC3, fluorogenic peptide/trypsin coupled, fluorescence. 320,000 tested, 0.15% active; in the data active = inhibition above about 26%, passing the limit was not always enough
Rtt109 Vps75: C. albicans Rtt109 histone acetyltransferase inhibition; Q5AAJ8; purified Rtt109/Vps75, ThioGlo CoA-SH fluorescence, 4 h; inhibition, % at 34.9 µM; 330,000 tested, 0.16% active; AID 540336;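 active = inhibition of at least 50% in every replicate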
PKA-R2B activ: activates the human PKA-R2B holoenzyme complex; P22694+P31323; PKA-R2B holoenzyme dissociation, Cy5-IP20 fluorescence polarization; R2B truncated from residue 108, S112A mutant; 0% DMSO only, 100% 113 µM cGMP; activation, % at 11.4 µM; 340,000 tested, 0.079% active; AID 504700;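 active = activation above a cutoff set at the mean over all compounds plus 3 SD, cut at about 18% in these data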;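 note: higher means more holoenzyme dissociation and a rise in polarization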
Target sequence (P31323 whole entry, looked up, other chains not shown, the tested form may be a part): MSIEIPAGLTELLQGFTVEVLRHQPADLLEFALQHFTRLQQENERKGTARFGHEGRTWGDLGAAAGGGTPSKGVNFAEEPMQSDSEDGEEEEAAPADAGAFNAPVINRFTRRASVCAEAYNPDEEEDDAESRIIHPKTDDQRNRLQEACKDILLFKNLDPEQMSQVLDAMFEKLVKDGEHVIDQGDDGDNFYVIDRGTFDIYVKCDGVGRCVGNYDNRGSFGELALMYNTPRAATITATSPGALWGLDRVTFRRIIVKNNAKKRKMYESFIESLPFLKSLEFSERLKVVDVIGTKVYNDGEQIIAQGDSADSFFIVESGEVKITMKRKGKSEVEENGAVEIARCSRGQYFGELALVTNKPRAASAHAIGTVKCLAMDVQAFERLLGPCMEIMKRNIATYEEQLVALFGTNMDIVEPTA
PKA-R1A act: activates the PKA-R1A holoenzyme complex; PKA-R1A dissociation, Cy5-IP20 fluorescence polarization; scaled: DMSO 0%, 113 µM cGMP 100%; activation, % at 11.4 µM; 340,000 tested, 0.083% active; AID 504707;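 active = percent activation above the mean of all tested compounds plus 3 SD, cut at about 19% in these data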;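 note: higher means more PKAc released from R1A so a rise in polarization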
R2B FP artifact: FP assay interference, PKA-R2B counter-screen. shares compounds with PKA-R2B activ. FP artifact counterscreen, fluorescence polarization. activation, % at 11.4 µM. 270 tested, 6% active; in the data active = activation above about 20%;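 note: Cy5 labelled IP20 peptide probe with compound but no PKA protein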
PKA-R2B confirm: PKA-R2B complex activation, confirmation; AID 504797; fluorescence polarization; activation, % at 11.4 µM; 270 tested, 9% active; shares compounds with PKA-R2B activ; in the data active = activation above about 19%
Target sequence (P31323 whole entry, looked up): as the sequence (P31323 whole entry, looked up, other chains not shown, the tested form may be a part) above
R1A FP artifact: FP assay interference, PKA-R1A counter-screen. shares compounds with PKA-R1A act. Cy5-IP20 peptide alone, fluorescence polarization artifact counterscreen. activation, % at 11.4 µM. 280 tested, 7% active. AID 504799;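 active = mean activation over triplicate runs exceeds the adjusted cutoff derived for the parent primary screen, cut at about 19% in these data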;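 note: no PKA protein present so any polarization rise reflects compound interference; 0% = tracer peptide mix alone and 100% = mix with added PKA catalytic subunit; higher means stronger polarization artifact and likely false positive in parent screen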
PKA-R1A confirm: PKA-R1A complex activation, confirmation; shares compounds with PKA-R1A act; Cy5-IP20 fluorescence polarization, PKA-R1A holoenzyme dissociation; activation, % at 11.4 µM; 280 tested, 9% active;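 active = mean activation over replicate wells exceeds the adjusted hit threshold taken from the earlier primary screen, cut at about 20% in these data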;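 note: 0% = holoenzyme mix with DMSO only and 100% = cGMP-activated control wells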
* = called active by the depositor; ! = repeats disagree. This is a sample that favours compounds with a hit; in the whole collection about 0.43% have one here.

Screening NNc1n[nH]c(=S)n1N returned HDAC3 inh 3, Rtt109 Vps75 139*, PKA-R2B activ -2 and PKA-R1A act -6.
COc1ccc(N2C(=O)NC(=O)/C(=C/c3cccc(OC(=O)c4cccs4)c3)C2=O)cc1Cl was read as HDAC3 inh 8.
COC(=O)C1=C(C)NC(C)=C(C(=O)OC)C1c1ccccc1[N+](=O)[O-] was read as HDAC3 inh -4, Rtt109 Vps75 134*!, PKA-R2B activ -3 and PKA-R1A act -4.
`COC(=O)C1=C(c2ccc(F)cc2F)C[C@@H]2CC[C@H]1N2C(=O)NCCOc1ccccc1Cl` gave HDAC3 inh 6, Rtt109 Vps75 -5, PKA-R2B activ -6 and PKA-R1A act 5.
CCCC(C)n1[nH]c(=O)c2c1NC(=O)CSC2c1ccccc1 (configuration not stated) was read as HDAC3 inh -8, Rtt109 Vps75 -2, PKA-R2B activ -2 and PKA-R1A act -7.
`COC(=O)C1=C(C(=O)OC)SC2(S1)C(C(=O)OC)=C(C(=O)OC)Sc1c2ssc1=O` gave Rtt109 Vps75 -4, PKA-R2B activ -4 and PKA-R1A act -4.
Screening C[C@H]1CC[C@H]2NCCN[C@H]2C1 returned HDAC3 inh -4, Rtt109 Vps75 56*, PKA-R2B activ 2 and PKA-R1A act -4.
For CCOC(=O)c1ccccc1NC(=O)c1c(O)[nH]c(=S)[nH]c1=O the results were HDAC3 inh 7, Rtt109 Vps75 -1, PKA-R2B activ 1, PKA-R1A act 19*, R1A FP artifact 1 and PKA-R1A confirm 1.
Screening C#CCNc1ccncc1S(=O)(=O)NC(=O)NC(C)C returned HDAC3 inh -8, Rtt109 Vps75 6, PKA-R2B activ 20*, PKA-R1A act 10, R2B FP artifact 2 and PKA-R2B confirm 2.
For O=C(Nc1cccnc1)c1c(O)c2c(n(Cc3ccccc3)c1=O)CCCC2 the results were HDAC3 inh -4, Rtt109 Vps75 0, PKA-R2B activ -6 and PKA-R1A act -10.
For O=c1oc2ccccc2c(O)c1C(c1ccc([N+](=O)[O-])cc1)c1c(O)c2ccccc2oc1=O the results were Rtt109 Vps75 68*, PKA-R2B activ -11 and PKA-R1A act -2.
Screening Cc1ccc(OCCOc2cccc(C=C3C(=O)NC(=O)NC3=O)c2)c(C)c1 returned HDAC3 inh 4, Rtt109 Vps75 1, PKA-R2B activ 2 and PKA-R1A act -8.
`COC(=O)C1=C(c2ccc(OC(F)(F)F)cc2)C[C@@H]2CC[C@H]1N2C(=O)NCCOc1ccccc1Cl` gave HDAC3 inh 34*, Rtt109 Vps75 5, PKA-R2B activ -16 and PKA-R1A act -1.
Screening Cc1ccccc1[N+](=O)[O-] returned HDAC3 inh -4, Rtt109 Vps75 1, PKA-R2B activ -5 and PKA-R1A act 8.
For Cc1ccc(N2C(=O)NC(=O)/C(=C/c3ccc(OC(=O)c4cccs4)cc3)C2=O)cc1 the results were HDAC3 inh 56*, Rtt109 Vps75 -23, PKA-R2B activ 8 and PKA-R1A act 3.
`O=C(Nc1ccc(F)cc1)c1c(O)c2c(n(Cc3ccccc3)c1=O)CCCC2` gave HDAC3 inh -6, Rtt109 Vps75 50*, PKA-R2B activ 4 and PKA-R1A act -13.
C[C@]12CC[C@@H]3c4ccc(O)c(O)c4CC[C@H]3[C@@H]1CC[C@@H]2O was read as HDAC3 inh 3, Rtt109 Vps75 132*, PKA-R2B activ 1 and PKA-R1A act 4.
`C[C@H](NC(=O)N1C[C@H]2C[C@@H](C1)c1cccc(=O)n1C2)C(=O)Nc1ccccc1F` gave HDAC3 inh 2, Rtt109 Vps75 13, PKA-R2B activ -5 and PKA-R1A act 4.
`COC(=O)C1=C(c2c(C)noc2C)C[C@@H]2CC[C@H]1N2C(=O)NC(C)C` gave HDAC3 inh 3, Rtt109 Vps75 1, PKA-R2B activ -5 and PKA-R1A act 4.
For COC(=O)C1=C(c2c(C)noc2C)C[C@@H]2CC[C@H]1N2C(=O)N1CCCC1 the results were HDAC3 inh -12, Rtt109 Vps75 -4, PKA-R2B activ -7, PKA-R1A act 20*, R1A FP artifact 3 and PKA-R1A confirm 3.
Screening CNC(=O)Oc1ccc(N(C)C)cc1C(C)C returned HDAC3 inh -3, Rtt109 Vps75 3, PKA-R2B activ -6 and PKA-R1A act -5.
For Oc1ccc(O)c2c1C1(Cl)C(Cl)=C(Cl)C2(Cl)C1(Cl)Cl the results were Rtt109 Vps75 -1, PKA-R2B activ 7 and PKA-R1A act -4.
For O=C1NC(=O)C(Sc2ccccc2[N+](=O)[O-])C(=O)N1 the results were HDAC3 inh 4, Rtt109 Vps75 86*, PKA-R2B activ 1 and PKA-R1A act -2.
`Clc1ccc(COC(Cn2ccnc2)c2ccc(Cl)cc2Cl)cc1` (configuration not stated) gave HDAC3 inh 2, Rtt109 Vps75 74*!, PKA-R2B activ 2 and PKA-R1A act -5.
C[C@]12CC[C@H]3[C@@H](CCC4=CC(=O)CC[C@@H]43)[C@@H]1CC[C@@H]2O was read as Rtt109 Vps75 -13, PKA-R2B activ 0 and PKA-R1A act 5.
For CCCCn1c(=O)c(C(=O)Nc2nnc(C(C)C)s2)c(O)c2ccccc21 the results were HDAC3 inh 0.

Assay outcomes: PubChem, several laboratories
